High-throughput results (PubChem BioAssay)
Glioma ERSR ind – qHTS for Inducers of the Endoplasmic Reticulum Stress Response (ERSR) in Human Glioma: qHTS; 420,000 compounds, 0.02% hits; Potency, µM, inactives show at the highest dose activation, hits mostly activators; U87-MG GRP78 promoter luciferase reporter, 16 h; further: potency means the concentration at half of the fitted maximal effect; series mostly up to about 76 µM; % of control where 0% means no effect; nearly all actives have a fitted effect of over 35% in size
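Stably transfected U87-MG human glioma cells carrying a GRP78-based luminescent sensor were seeded at 1000 cells/well, pin-dosed with compounds and incubated 16 h. Luciferase reagent was then added, and end-point luminescence was read after 10 min at room temperature.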
DRD3 antagonist – qHTS of D3 Dopamine Receptor Antagonist: qHTS; D3R cells, DiscoveRx beta-arrestin luminescence, antagonist mode; stronger effect = lower value; 360,000 compounds, 2.5% hits; max response, negative = inhibition, %; D(3) dopamine receptor (Homo sapiens), P35462; in the data active means max response below about -50%; inconclusive means no clear call, values can overlap the other calls; further: on the % scale 0 is the no-effect control and ±100 the full control effect
Target sequence (P35462 whole entry, looked up): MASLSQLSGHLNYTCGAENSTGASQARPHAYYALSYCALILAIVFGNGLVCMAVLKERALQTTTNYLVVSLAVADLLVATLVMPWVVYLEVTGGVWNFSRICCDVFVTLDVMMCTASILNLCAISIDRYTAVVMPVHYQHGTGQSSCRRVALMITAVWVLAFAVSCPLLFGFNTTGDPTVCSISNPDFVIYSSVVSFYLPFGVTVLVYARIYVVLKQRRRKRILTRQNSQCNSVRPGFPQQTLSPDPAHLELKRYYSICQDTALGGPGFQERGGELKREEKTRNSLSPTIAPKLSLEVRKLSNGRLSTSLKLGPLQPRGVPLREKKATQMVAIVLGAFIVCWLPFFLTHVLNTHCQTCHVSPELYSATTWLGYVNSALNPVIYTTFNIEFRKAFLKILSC
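Cells expressing the human receptor were seeded at 1500 cells/well, incubated overnight at 37 degrees C in 5% CO2, then exposed to library compounds with dopamine controls for 90 minutes at 37 degrees C before luminescent detection.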
Nrf2 activator – qHTS of Nrf2 Activators. 410,000 compounds, 0.31% hits. AREc32 ARE-luciferase reporter (MCF7-derived line), luminescence, 24 h. Potency, µM (highest dose often 46.1 µM), without a hit: top-dose activation, most hits filed as activators; further: potency means the concentration at half of the fitted maximal effect; % of control where 0% means no effect; nearly all actives have a fitted effect of over 65% in size
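AREc32 cells carrying an ARE-driven firefly luciferase, 1000 cells/well in OPTI-MEM with 5% FBS, dosed after overnight attachment and incubated 24 hr at 37 deg C. Steady-Glo luminescence read after 30 min at RT.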
D3 ag – qHTS of D3 Dopamine Receptor Agonist: qHTS; D(3) dopamine receptor (Homo sapiens), P35462; D3R DiscoveRx beta-arrestin cells, luminescence, 90 min; max activation, %; 410,000 compounds, 0.58% hits; AID 652048, 2013; in the data active means max activation above about 30%; further: 0% is about no effect
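Cells at 1500/well, incubated overnight, then treated with pinned compounds (dopamine as control) for 90 min at 37 degrees C. DiscoveRx reagent added for 30 - 60 minutes at room temperature; luminescence read.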
* = called active by the depositor; ? = inconclusive; / = not tested or not shown; [ ] = remark or other dose. Rows were chosen to be rich in hits. Some 3% of all compounds tested hit in one or more screens of this group. Unless noted, the call rests on the fitted dose curve; in most records, active means well fitted curve in the direction sought with a large enough effect; inconclusive means small, poorly fitted or top-dose-only effect, or another doubt; inactive means no such curve, though single readings can be large; an effect the other way counts as inactive or inconclusive.

SMILES	Glioma ERSR ind	DRD3 antagonist	Nrf2 activator	D3 ag
CN1CCN(CCCNC(=O)CN2C(=O)COc3ccccc32)CC1	-4.3%	-19.5	0.1%	-23.3
C=CCc1ccccc1OCC(O)CN1CCOCC1 (centres undefined)	-2.8%	1.4	2.0%	-1.7
COc1ccc([N+](=O)[O-])cc1/C=N/NC(=O)CNC(=O)c1cccc(F)c1	-1.9%	-116.9*	12.4%	-30.2
CCOC(=O)C1=C(c2ccccc2)c2ccc(OC)cc2N(S(=O)(=O)C(F)(F)F)C1C(=O)OCC (centres undefined)	0.1%	54.2	7.8%	38.5*
CC(C)[C@H](NC(=O)c1ccccc1)C(=O)OCC(=O)NCC1CCCO1 (some centres undefined)	-0.5%	21.7	-0.7%	2.6
COc1ccccc1/C=C/c1cncc(/C=C/c2ccccc2OC)c1	-2.5%	/	/	/
COCCNC(=O)C1CCCN(C(=O)c2cncc(Br)c2)CC1 (centres undefined)	-5.7%	-77.2*	-0.1%[9.22 µM]	-17.8
COc1ccccc1-n1c(=O)c2c3c(sc2n(C)c1=O)CN(C(C)=O)CC3	-0.5%	/	6.7%	6.9
COc1ccc(-c2nc(CSc3nncn4c3cc3oc(C)cc34)c(C)o2)cc1	-1.8%	/	-0.5%	-7.7
COc1cccc(Nc2c(Nc3cccc(OC)c3)c(=O)c2=O)c1	-1.6%	-68.0*	-0.2%	-35.2
CSc1ccccc1COC(=O)Nc1ccccc1C	4.3%	-22.7	2.6%	-0.1
CC(C)C(O)(C#CCN1CCCC1)c1ccccc1 (centres undefined)	-5.5%	-19.5	0.4%	-23.6
Cn1nc(-c2ccc(F)cc2)nc2c(=O)n(C)c(=O)nc1-2	-10.8%	/	/	/
O=C(/C=C/c1cc(Br)ccc1F)OCC(=O)N1CCCC1	-1.3%	6.3	11.2µM*	-5.0
CCC1Nc2ncnc(N3CCN(c4ccccn4)CC3)c2N(Cc2ccc(Br)cc2)C1=O (centres undefined)	-4.7%	-142.4*	5.3%	-96.2
Cc1nn(-c2ccccn2)c2c1-c1nc(N)sc1CC2	3.8%	/	/	/
COc1ccc(NC(=O)CCN2CCCC(C)C2)cc1 (centres undefined)	-1.4%	-74.5*	0.0%	0.0
Cn1nnnc1SCC(=O)NNC(=O)c1ccc(Cl)cc1	-2.6%	11.2	0.1%	7.5
Cc1cccn2c(=O)c(/C=N/O)c(NCc3ccccc3)nc12	1.1%	-17.5	0.3%	-21.0
Oc1ccc(Br)cc1/C=N/Nc1nc(N2CCCCC2)nc(N2CCOCC2)n1	-2.9%	5.9	0.3%	-6.2
Cc1ccc(NC(=O)CSCc2cc(=O)c3ccccc3[nH]2)c(C)c1	-1.7%	/	9.0%	22.5
CN(C)c1ccc2ccc3cccc4ccc1c2c34	0.2%	/	/	/
Cc1cccc(C)c1N(CC(=O)Nc1cc(Cl)ccc1Oc1ccccc1)S(C)(=O)=O	-1.4%	-53.8*	-0.6%	-0.2
CCn1cc(C(=O)NCc2ccc3c(c2)OCO3)c(=O)c2cc(F)c(N3CCN(C)CC3)cc21	-3.2%	-70.1*	2.6%	-25.8
CC1CCCN(CCCOc2ccc(Br)cc2Cl)C1 (centres undefined)	-0.4%	-77.2*	4.9%	-11.6
SMILES	Glioma ERSR ind	DRD3 antagonist	Nrf2 activator	D3 ag
Cc1ccc(-c2nc(C=Nc3ccc(O)cc3)c(O)o2)cc1	8.9%	-9.7	6.31µM*	1.0
COc1ccc(C(=O)C[n+]2cccc3cccc(O)c32)cc1	-1.5%	/	/	/
COc1ccc(NC(=O)CSc2oc(-c3cccs3)nc2S(=O)(=O)c2ccccc2)c(OC)c1	-2.3%	/	2.0%	58.6*
CCc1nc2cc(C(=O)N(C)CC3COCCO3)cc(NC(=O)c3ccccc3OC)c2n1C (centres undefined)	-1.9%	/	/	/
O=C(c1ccccc1)[C@@H]1[C@@H]2C(=O)N(c3ccc(F)cc3)C(=O)[C@@H]2C2CCCN21 (some centres undefined)	-12.7%	?	10µM*	-7.7
CCN(CC)c1ccc(/C=N/N2CCN(Cc3ccccc3Cl)CC2)c(O)c1	8.7%	22.2	-0.1%	-15.2
CN1C(CSCC(F)(F)F)Nc2cc(Cl)c(S(N)(=O)=O)cc2S1(=O)=O (centres undefined)	-3.7%	/	/	9.7
O=C(Nc1ccccc1)OC[C@H](CN1CCCCC1)OC(=O)Nc1ccccc1	-0.8%	/	/	/
CC(CCc1ccc(O)cc1)N1CCC(Oc2ccc(C(=O)N3CCCC3)cc2)CC1 (centres undefined)	-2.9%	4.5	0.9%	73.2*
CSc1nc2nc(C)cc(-c3ccccc3)n2n1	1.9%	-2.9	0.8%	-0.5
CC(Oc1ccccc1)C(=O)N[C@@H]1C(=O)N2C(C(=O)OCC3CCCCC3)C(C)(C)S[C@H]12 (some centres undefined)	-4.6%	/	/	/
CC1(C)CC(=O)c2cc(OCC(=O)NCCCN3CCN(c4ccccc4F)CC3)ccc2O1	3.6%	-54.5*	-0.3%	-1.9
O=C(NN(c1ccccc1)c1ccccc1)c1ccc([N+](=O)[O-])o1	?	-16.8	?	-7.8
OC(CNCCc1ccccc1)COc1ccc(OCC(O)CNCCc2ccccc2)cc1 (centres undefined)	-8.8%	-51.6*	5.5%	-19.6
N#C/C(=C\c1ccccn1)c1nc2ccccc2s1	1.6%	-1.8	17.8µM*	-0.5
Cc1ccc(C)c(NC(=S)NNC(=O)c2csc3c2CCC(C)C3)c1 (centres undefined)	-3.4%	-59.7*	-0.7%	-7.8
CN1CCCc2cc(/C=C/c3ccnc4ccccc34)ccc21	-1.0%	/	/	/
CN(C)c1ccc(/C=C/c2ncnc3ccccc23)cc1	-1.6%	/	/	/
COc1ccccc1-n1cnnc1SCC(=O)Nc1cc(C(C)(C)C)nn1-c1ccccc1	-6.4%	0.0	-0.2%	2.1
Cc1cc(-c2ccc(C)c(S(=O)(=O)NCCCN3CCN(c4ccccc4F)CC3)c2)on1	0.2%	-68.5*	3.7%	3.7
COc1cccc(Nc2c([N+](=O)[O-])cncc2[N+](=O)[O-])c1	-4.0%	-28.9	?	-5.1
CCc1nn(CC(=O)Nc2c(C)cccc2C)c(=O)c2cc3sccc3n12	-4.7%	/	-1.5%	-2.1
CCC1Nc2ncnc(N3CCN(c4ccccc4)CC3)c2N(Cc2ccc(C)cc2)C1=O (centres undefined)	-0.7%	-138.8*	5.3%	-61.2
CCn1c(SCC(=O)N2CCCc3ccccc32)nnc1-c1c[nH]c2ccccc12	-3.4%	-51.0*	-0.6%	-5.2
COc1ccccc1CNC(=O)CCC(=O)N1CC2CCCN2c2ccccc21 (centres undefined)	-0.9%	/	0.6%	-5.7
CC(=O)C[C@H]1c2ccccc2S(=O)(=O)N1C1CCCC1	-1.1%	-167.8*	0.2%	-26.6
O=C(Nc1nnc(CC2=CCCCC2)s1)Nc1ccccc1F	5.8%	5.3	2.6%	3.9
